Screening data (PubChem BioAssay)
A selection: hits, their analogues and other compounds. The true share with any hit is near 2.7%.
IDH1 R132H inh = qHTS for Inhibitors of mutant isocitrate dehydrogenase 1 (IDH1): qHTS; Isocitrate dehydrogenase [NADP] cytoplasmic (Homo sapiens), O75874; IDH1-R132H enzyme, NADPH consumption, diaphorase/resazurin fluorescence; Potency, µM (titrated, usually from 76.6 µM), without a hit: at the highest dose activity change, negative = inhibition, hits mostly inhibitors; 390,000 tested, 0.093% active; further: potency means the concentration at half of the fitted maximal effect; on the % scale 0 is the no-effect control and ±100 the full control effect; nearly all actives have a fitted effect of over 65% in size
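IDH1-R132H (0.5 ug/mL) preincubated 30 min with compound, then NADPH (0.016 mM) and alpha-KG (2 mM) added; 80 min at RT, pH 7.5. Remaining NADPH coupled via diaphorase/resazurin to fluorescence (540/590 nm); concentration-response curves normalized to no-enzyme control.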
Nrf2 activator = qHTS of Nrf2 Activators | 410,000 tested, 0.31% active | Potency, µM (highest dose often 46.1 µM), inactives show at the top dose activation, usual class: activators | AREc32 ARE-luciferase reporter (MCF7-derived line), luminescence, 24 h; further: potency means the concentration at half of the fitted maximal effect; % of control where 0% means no effect; nearly all actives have a fitted effect of over 65% in size
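Each well held 1000 AREc32 cells, which were incubated with compound for 24 hr at 37 deg C after overnight attachment, and ARE reporter activity was quantified by firefly luciferase luminescence.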
Nrf2 block = Nrf2 qHTS screen for inhibitors | AID 504444, 2011 | 360,000 tested, 2.1% active | Potency, µM (titrated, usually from 46 µM), inactives show at the top dose activity change, negative = inhibition, usual class: inhibitors | A549 ARE-Fluc reporter, luciferase luminescence, 18-24 h; further: potency means the concentration at half of the fitted maximal effect; on the % scale 0 is the no-effect control and ±100 the full control effect; nearly all actives have a fitted effect of over 60% in size
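Nrf2 function is reported as luminescence of an ARE-controlled luciferase in A549 cells. Compounds were tested at several concentrations, and a CellTiter-Fluor read on the same wells flagged cytotoxicity.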
A549 viability = Nrf2 qHTS screen for inhibitors: counterscreen for cytotoxicity; A549 ARE-Fluc cells, CellTiter-Fluor viability, 18-24 h; Potency, µM (titrated, usually from 46 µM), for the others: at the top dose activity change, negative = cytotoxicity, hits mostly inhibitors; 390,000 tested, 0.16% active; AID 504648, 2011; further: potency means the concentration at half of the fitted maximal effect; on the % scale 0 is the no-effect control and ±100 the full control effect
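Cytotoxicity counterscreen: CellTiter-Fluor fluorescence was measured in A549 ARE_Fluc cells after 18-24 h of compound exposure in a concentration series. The subsequent BugLite luminescent read reports ARE-luciferase activity.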
LDHA inh = qHTS assay for inhibitors of human lactate dehydrogenase | purified LDHA, NADH/diaphorase-resazurin fluorescence; hits give low values | activity change, % (values are at about 110 or 230 µM) | L-lactate dehydrogenase A chain (Homo sapiens), P00338 | AID 1347041, 2019 | 480,000 tested, 0.15% active; in the data active means activity change below about -30%; inconclusive means mostly about -25% to -30%;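 further: plate controls were DMSO wells for no effect and wells without enzyme for full effect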
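LDH5 2 nM; NADH 0.06 mM, pyruvate 0.2 mM; 200 mM Tris pH 7.4, EDTA, Tween-20; 5 min RT. Detection: diaphorase 0.133 mg/mL + resazurin 37 µM, fluorescence ex540/em590 at 0 and 20 min; normalized to enzyme-free and DMSO wells.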
ALOX12 inh = Primary qHTS assay for inhibitors of human arachidonate 12S-lipoxygenase (ALOX12): Round 2; purified 12hLO, xylenol orange hydroperoxide absorbance; Potency, µM (top dose mostly 108 µM), inactives show at the highest dose activity change, negative = inhibition, hits mostly inhibitors; 580,000 tested, 1.1% active; further: potency means the concentration at half of the fitted maximal effect; on the % scale 0 is the no-effect control and ±100 the full control effect
Target sequence (P18054 whole entry, looked up): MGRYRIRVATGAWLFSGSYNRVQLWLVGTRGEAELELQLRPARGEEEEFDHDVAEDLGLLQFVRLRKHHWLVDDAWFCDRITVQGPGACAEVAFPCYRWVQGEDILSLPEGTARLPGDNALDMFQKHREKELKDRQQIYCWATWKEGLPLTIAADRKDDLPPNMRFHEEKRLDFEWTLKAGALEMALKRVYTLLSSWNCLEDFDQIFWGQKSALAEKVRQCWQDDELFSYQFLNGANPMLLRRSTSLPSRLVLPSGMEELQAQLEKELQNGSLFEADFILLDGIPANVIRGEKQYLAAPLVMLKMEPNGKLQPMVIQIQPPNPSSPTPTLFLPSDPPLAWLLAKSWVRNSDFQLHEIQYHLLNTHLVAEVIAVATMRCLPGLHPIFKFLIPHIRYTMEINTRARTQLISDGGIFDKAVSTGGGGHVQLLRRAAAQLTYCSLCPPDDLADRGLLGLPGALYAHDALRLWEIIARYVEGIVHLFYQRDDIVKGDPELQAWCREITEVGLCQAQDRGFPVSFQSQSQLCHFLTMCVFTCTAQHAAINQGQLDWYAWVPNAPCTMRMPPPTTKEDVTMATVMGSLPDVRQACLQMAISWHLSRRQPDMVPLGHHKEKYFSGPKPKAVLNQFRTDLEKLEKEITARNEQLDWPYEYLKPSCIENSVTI
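Purified human 12hLO (150 nM final) in 25 mM Hepes, 0.01% Triton X-100, pH 7.0 was preincubated 15 min at room temperature with compound. Then 40 uM arachidonic acid was added, 30 min. Hydroperoxide was read by Fe-XO absorbance ratio 573/405 nm.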
Numbers without * were called inactive; ? = inconclusive; . = not tested or not shown; ! = not active in a repeat; [ ] = dose if it differs, or a comment. Unless noted, the call rests on the fitted dose curve; in most records, active means well fitted curve in the direction sought with a large enough effect; inconclusive means small, poorly fitted or top-dose-only effect, or another doubt; inactive means no such curve, though single readings can be large; an effect the other way counts as inactive or inconclusive.

SMILES | IDH1 R132H inh | Nrf2 activator | Nrf2 block | A549 viability | LDHA inh | ALOX12 inh
CCCCCCCC/C=C\CCCCCCCC(=O)NCCc1ccc(O)c(O)c1 | 11% | -1% | ? | ? | -5 | 5.6µM*!
CCOc1ccc(C(=O)Nc2cccc(-c3nc4cccnc4s3)c2)cc1 | . | . | . | . | 8 | 4%
CC(=O)C1=C(C)N(Cc2ccc(Br)cc2)C(=S)NC1c1ccc(F)cc1 (centres undefined) | . | . | . | . | . | 35µM*
COC(=O)C1OC(OC2C(OC3CC[C@@]4(C)C(CC[C@]5(C)C4C(=O)C=C4C6C[C@@](C)(C(=O)OC)CC[C@]6(C)CC[C@]45C)C3(C)C)OC(C(=O)OC)C(OC(C)=O)C2OC(C)=O)C(OC(C)=O)C(OC(C)=O)C1OC(C)=O (some centres undefined) | . | . | . | . | 3 | 12%
COc1cccc(OCC(O)CN2CCC(CN3C(=O)c4cccc5cccc(c45)C3=O)CC2)c1 (centres undefined) | 9% | 16% | 20% | ? | -14 | ?
O=C(Nc1ccc2c(c1)OCCO2)c1ccc(Cl)c(S(=O)(=O)N2CCOCC2)c1 | 8% | 1% | -13% | -14% | -6 | 23%
COc1ccc(Cc2nnc3n2N(C(C)=O)C(c2ccccc2)=C(C(C)=O)S3)cc1 | . | . | . | . | 4 | ?
O=C(/C=C/c1ccco1)N(Cc1cccs1)Cc1cccs1 | . | . | . | . | -15 | 8.9µM*
CC(=O)c1ccc(OCCCC(=O)Nc2ccc(C)c(S(=O)(=O)N3CCCCC3)c2)cc1 | 2% | 3% | 18µM* | -29% | 0 | 24%
CCC1CN(Cc2cn(Cc3ccccc3)nc2-c2cc3ccccc3o2)CCO1 (centres undefined) | . | . | . | . | . | 21%
Cc1ccc(NC(=O)C2=C(c3ccccc3)S(=O)(=O)CCS2(=O)=O)cc1 | 3% | -2% | 21µM* | ? | 0 | -17%
CCNC(=S)NNC(=O)c1cc(-c2ccc(OCC)cc2)nc2ccccc12 | 1% | -2% | . | -4% | -4 | ?
Brc1ccc(N/N=C(/N=Nc2nn[nH]n2)c2ccccc2)cc1 | 0% | -1% | 10µM* | ? | 1 | ?
Clc1ccccc1-c1cc(NCc2cccnc2)ncn1 | . | . | . | . | . | -18%
C/C(=C\C(=O)c1ccc(C)o1)Nc1ccc(C(=O)O)cc1C | -1% | 0% | -5% | -18% | 4 | 25µM*
Cc1ccc(-c2noc(-c3cccs3)n2)cc1 | 7% | 11µM* | ? | -5% | 0 | -12%
COc1cc(OC)cc(C(=O)Nc2ccc(NC(=O)c3ccco3)c(Cl)c2)c1 | 19% | 0% | 26µM* | ? | -3 | -9%
CCCCN1C=C(OC(=O)c2ccc(OC)cc2)c2ccccc2S1(=O)=O | . | . | . | . | -4 | ?
Cc1cc(C(=O)N2CCN(c3cccc(Cl)c3)CC2)c2c(C)nn(-c3ccccc3Cl)c2n1 | -7% | 0% | 18µM* | -27% | -1 | -23%
CC(=O)c1ccc(OCCCC(=O)OCc2ccc(C#N)cc2F)cc1 | . | . | . | . | 7 | -3%
c1cc2c(cc1-c1csc(NC3CCCC3)n1)OCCCO2 | . | . | . | . | 9 | ?
CCN(CC)c1ccc(NC(=O)CCCOc2cccc(C)c2)cc1 | 3% | 4% | 2% | -15% | 3 | 40µM*
Cc1ccc(NC(=O)COc2ccc(Cl)cc2Cl)cc1S(=O)(=O)N1CCOCC1 | 3% | 4% | 21µM* | ? | -1 | -5%
Cc1cccc(CS(=O)(=O)Cc2ccc(C#N)cc2)c1 | . | . | . | . | 6 | -72%
COC(=O)c1ccc(C2CC(=O)Nc3c2cc(Br)c2ccccc32)cc1 (centres undefined) | . | . | . | . | -35* | 6%
SMILES | IDH1 R132H inh | Nrf2 activator | Nrf2 block | A549 viability | LDHA inh | ALOX12 inh
O=C(NN1C(=O)/C(=C/C=C/c2ccco2)SC1=S)c1ccccc1O | -2% | ? | -1% | -11% | 14 | 13µM*
O=C(NNC(=O)C12CC3CC(CC(C3)C1)C2)c1cnccn1 | 2% | 0% | -7% | -5% | 1 | 4%
O=C(Cc1ccc(N(Cc2ccc(F)cc2)C(=O)c2ccco2)cc1)NCCc1ccccc1 | . | . | . | . | . | -3%
COC(=O)Cc1ccc(NC(=S)NCCO)cc1 | 5% | 0% | 9% | -5% | -3 | 2%
CCC(C)(C)c1ccc(Oc2cccc(C(=O)O)c2)cc1 | -1% | 4% | ? | 1% | -1 | 27%
C=CCNC(=O)Nc1cc(C(=O)NC)ccc1Cl | . | . | . | . | 3 | -30%
O=C(C1CCCC1)N1CCC2(CC1)NC(=O)N(c1ccccc1)N2 | . | . | . | . | . | 2.8µM*
CC(=O)C1=CCC(c2ccc(C)o2)N(S(=O)(=O)c2ccc(C)cc2)C1 (centres undefined) | . | 7% | . | . | -5 | 10µM*
Cc1nc(NC(=O)c2ccccc2)sc1-c1csc(Nc2ccc(C(=O)O)cc2)n1 | 1% | 3% | 5% | -4% | -8 | -7%
O=C(N/N=C\c1cn[nH]c1-c1ccccc1)c1ccc([N+](=O)[O-])cc1 | 6% | 0% | 18% | -1% | 1 | -19%
CCc1nnc(NC(=O)c2ccc(S(=O)(=O)N3CCc4ccccc4C3)cc2)s1 | 1% | 0% | ? | 1% | 1 | 12%
CCS(=O)(=O)c1c(Nc2ccc(F)c(Cl)c2)sc(C(=O)c2ccccc2)c1N | -2% | 10% | 21µM* | ? | -3 | -6%
CCc1c(C)nc2ncnn2c1N1CCC(C(=O)Nc2ccc(C)cc2)CC1 | 7% | 3% | 13µM* | -1%[1.84 µM] | 2 | -14%
O=C(Nc1ccc(Cc2ccncc2)cc1)c1ccc(S(=O)(=O)N2CCOCC2)cc1 | 3% | 0% | 9.2µM* | -5% | -2 | 24%
CSc1nc(N(C)NC(=O)c2ccccc2)c2ccccc2n1 | -1% | 0% | -2% | -24% | -1 | -29%
CC(C)n1c(SCCc2ccccc2)nc2c1c(=O)[nH]c(=O)n2C | . | . | . | . | -10 | -27%
COc1ccc(S(=O)(=O)N2CCN(CCCOc3ccc(F)cc3)CC2)cc1OC | 0% | 0% | 23µM* | 0% | -10 | -21%
CC(C)Cn1c2c(c(O)c(C(=O)Nc3nccs3)c1=O)CCCC2 | 1% | 0% | 21µM* | -11% | 5 | 1%
